From PubChem BioAssay AID1508600 (Functional Genomics Laboratory (NCATS/FGL), 2020) come the findings set out here.

About 3,700 (7%) of roughly 53,000 sequences were called active. The full list was thinned out, with actives kept by preference. A number with no mark means an inactive call.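 How the source made its calls: active means gene knockdowns whose robust z-score for IL-1 alpha signal is at least 2 or at most -2, so actives lie on both sides; inactive means the rest.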

A short description of this test: Components of the Cytosolic LPS Sensing Pathway: Gene Identification via Genome-wide siRNA Screen.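 Further: robust z of the log signal after scaling to non-targeting control siRNA wells of the plate.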 Particulars: RAW264.7 macrophages, IL-1a HTRF, actives lie on both sides, screened at 100 nM (by protocol), cells primed 5 h with Pam3CSK4 first. The gist of the method: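 Knockdown: 100 nM siRNA, 48h, RAW264.7. Stimulation: Pam3CSK4 5 h, then LipidA via TransIT-TKO 24 h. Output: supernatant IL-1a HTRF, negative-control-normalized, log robust z-score; viability by CellTiter-Glo.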
(In general: TR-FRET usually uses a lanthanide donor and a delayed reading to cut background.)
For the sequence GGGUGACAUGGUGACCAUCTT against Matk, the z-score is 3.54 (active).
Under GGCCAGCAAUAAAACUGUCTT against Max stands -0.326; under GCAACUUGGCUACAAUUACTT against Dct, 0.987; under GGAUAAAUGGUACAUUCAGTT against Coa7, 0.958.
For GGCCACCAAGACCAAUGAUTT against Akap8 the value was 0.154; for GGUGGUCCAGAAUUUUGCATT against Cotl1, 0.386.
For the sequence GGCACAGACUAAGGUAUAGTT against Adra2c, the z-score was -1.51.
For GGCCUUUGAGAAGAACAUUTT against Copz1 the value was -2.16 (active); for CGAGUUAGUUUUUCUGGGCTT against Tctex1d4, 0.997; for GGAACAGUCGGCCAUUUAATT against Tmem98, -0.553.
Under GGCGUAUGCAGAAUUCUACTT against Cox6c stands -0.0709.
For GGGCAACAAGGAGUACUCATT against Prss45 the value was -1.88; for CCUCGAAACUCAUUUCCAGTT against Prkch, -0.603.
In the case of GGGAAUAUUUGGAUAACUUTT against Pak7, the z-score is 4.24 (active).
As for GCUCUGUUCACCUACCCGATT against Anapc16, the z-score was 0.264.
GGAGAUGAGGAAGCUCUUCTT against Usp4: the z-score was -0.747.
For the sequence GGACACUAUACAAAUUUCGTT against Fank1, the z-score is -0.109.
As for GCCUUGAUAAUUUUGUAAGTT against Gimap9, the z-score was 0.533.
In the case of GCAUCGAAAAUCUUUCCAATT against Fibcd1, the z-score was 1.6.
For CCCUACCCAGUUUCAGUUGTT against Phf12 the value was 0.206.
As for GGUCCUGAUGUUGAAGGCATT against Rinl, the z-score is 0.647.
Under CCACGAUAUUCCAGGUCUGTT against AF067063 stands -1.54; under UGAUAUUUGGUGUAUUCAGTT against Olfr972, -2.06 (active).
Under GGGAAACGUGAAUUAGUAATT against 1110051M20Rik stands -1.23; under GGUUCGAUGUCCAGUCACUTT against Ppp2ca, -1.41; under GGCAUCUCCUCGAAUUUAUTT against Theg, -0.737.
With GCCAGAUCCCUGGAAUGUATT against Ece2, the z-score was -0.632.
GGUUGUGCACAGCAGUGUUTT against Crct1: the z-score is -0.716.
For GCAGCAGUGCUUACUUAACTT against Ccdc25 the value was 0.212; for GGCAGUAACUUAAAACAGATT against Mecp2, -0.139.
Under GCUCUGACCAUCCUUAGCUTT against Olfr938 stands -2.62 (active).
For GGGCUAAUAUACAGAAAUATT against Rrm2b the value was -0.126.
As to GGCAGAUGAUGGUCCAUGCTT against Tfpi, the z-score was -1.63.
For GCGAUUGUCAUUCUCUUUUTT against Jak3 the value was 0.711; for GGCCAAAGUACUUUGUUCCTT against Pdpr, 3.63 (active).
For GCACAAAUGGGAAUACGACTT against Klhl36 the value was -0.94; for GGUGUGAGAUCGAAUCAGATT against Arhgef18, 0.503.
Take GGAAGUUACAGAUGUGGCUTT against Nog: the z-score was -0.879.
Under GGAACAUUGGUGUUACAGCTT against Atp5j stands 2.29 (active); under GGAAACACUUGAACAAAGATT against Tph2, 0.518; under CCAAGUCGGACUUACGGUUTT against Cnpy3, -1.65.
For GGCCUAAGGCUGUGAAUGUTT against D2hgdh the value was -2.59 (active); for CGAUGUAAGGAAAGAAAGGTT against Cd14, -1.47.
Under GGACCAAGUGGAGAAAGAATT against Nkx6-1 stands -0.622; under GGGCAUUGUUGAGCACCUUTT against Pgap6, -1.81.
As to GGAGAAAGACCAUUACUGUTT against Ly6e, the z-score is 1.63.
Under GCAGAAUGAGUUCAGACGATT against Mgmt stands 0.36; under GGUCAAUUAUGAAGCACCUTT against Pabpc4, 0.158; under GGUGUCUCUCCAGGAUAACTT against Ctrl, -0.511.
For GGCUUACACAAAAAUCUGUTT against Camk2d the value was -0.36; for GGCCUUUGGGACAUGUGUGTT against Olfr552, -2.05 (active).
For CGAAGUGAGAAUUGAAUUUTT against Zp2 the value was 1.51.
Regarding GGAACCAGAUCUCAUGCCCTT against Endov, the z-score is -1.47.
For GGAGAGAGAGAAGAAGGAUTT against Zmat2 the value was -1.47.
With GGAGAAAAGGAAGUUGAGGTT against Bnip3l, the z-score is -1.76.
For GCCACUGGUUCCAAUCGUCTT against Ncs1 the value was -0.354; for GGAAUUCUACCUGAAAAUCTT against Arel1, 0.122.
Under GCUGUGGACGGACUCUAUATT against Dhodh stands 0.00503.
As to GGAACAGGAGAAUGACAUCTT against D5Ertd579e, the z-score was -1.25.
Under GGCUCUUCCAACAGUUCUUTT against Grk1 stands 2.07 (active); under CCGCCAUAGGCUCCUUCAATT against Acat3, 0.915; under GGCCUCUAUCUUCCAACAATT against Tent4a, -2.06 (active).
As for GCAGUUGGUAUUGUUAACUTT against Maml1, the z-score was -0.0252.
Regarding GGUGGUAUUGUUGGCUUUATT against Olfr1297, the z-score was 0.293.
For GCUUCAUGCACGGUUCUAUTT against Cib2 the value was 1.65; for GGUGCAAAUGUUCUCAUCUTT against Mfsd4b1, 2.11 (active).
For GCCGACCACAGUACAAGACTT against Bivm the value was 1.08.
For GGUAAUCUCCAAAAAACCATT against Lilra6 the value was -0.863; for CCGAAUCUGUCGUCAAGGUTT against Trem3, 0.552.
For the sequence GGCUGAAUGUCGCUUAGAGTT against 9030612E09Rik, the z-score was -0.875.
Turning to GGACAUCUCCUUGAUCUUGTT against Slc1a5, the z-score was -0.95.
For CGACUUUUCUCAUUAUGAGTT against Ythdf1 the value was -2.58 (active); for “GGAUGUCCUUGACUUUAAATT against Atp6v0a4”, 0.704; for CCCAUUAAGGUAUAAUAUCTT against Olfr855, -0.301.
Under GGGACAAUUCAGGAUGGAGTT against Ift88 stands 0.0559; under “GGCUUAAAGGUCCUGUGCUTT against Ighmbp2”, -2.89 (active).
Under GCAGUGUCCAAAGCACUUUTT against Slc6a9 stands -1.14.
For the sequence CCUUAGGUCUAAGUAAUCUTT against Dnase1l1, the z-score was 2.3 (active).
Regarding GCCAGCUUUUAGUAUCAACTT against Sun1, the z-score was 2.4 (active).
As for GGAAGGAGAACAUUCCUUUTT against Ces1d, the z-score is -0.198.
Under CCAAUUCACUUAGGAGCUGTT against Psma4 stands -2.1 (active); under GGUACUUUCGGACUCAGUUTT against Ipp, -0.0605; under CCGUCUUUGUGCUAUGCUGTT against Sstr4, 1.56.
Under CCAUAAAUCACUCAGUUUGTT against Adad1 stands 0.222; under GGCCAGACCUUUGUGAAUGTT against Ctse, -1.96; under GGAAUUCAUUGCUAUUAUGTT against Cetn3, 2.12 (active).
Take GCUGGAUAUUUCUAAGUAUTT against A26c3: the z-score is 1.9.
As for GCCUUUUAAUAGAUGUCAUTT against Vta1, the z-score was -0.201.
Take GGCAGAGUUUGAAAAGAUCTT against Parp16: the z-score was -1.42.
For GGCUCCAUCAAGAAAAGUUTT against Usp21 the value was 0.681; for GGACUUCUUCACCAUCUGGTT against Lcat, -1.3; for GCUUGUCAAGUUUGUGAGCTT against Sec14l4, -0.0652.
Consider GCUUGAUCAACAAGUGGAGTT against Nup62, for which the z-score was -2.13 (active).
For CGUUUGCUCUAAAGCCAGGTT against Smagp the value was 0.886.
For GGUAGACGGAAUCUAUUUATT against Kcnj15 the value was -1.31.
For GCCACGAAGGUACUAUGUATT against Tbce the value was 0.176.
On to GGUGAAGAAAGUCAAGAAGTT against Spi1, for which the z-score was -2.46 (active).
Under GCAUUCAGUUGGGACAGUATT against Hsh2d stands 0.443; under GGAACUUGUUUCAUAUCGUTT against Scfd1, 0.839.
For the sequence GCUGCUUGCUGACCUCCUATT against Olfr522, the z-score is 0.358.
Under GGAAUAUCACUUCCAUACATT against Ntrk3 stands 0.587; under CCUUACCCUGUGUAUCUUUTT against Naa80, -0.0307; under GGAAAUCGAGGACUUAUACTT against Wnk4, 3.54 (active).
Under GGUGUCCAACAAGCUCAAGTT against F8a stands -0.337.
On to GGUGCUGGUUUUUAAGAAATT against Hsbp1, for which the z-score was 1.84.
For GGGACAUUUCUAUUAGAAUTT against Snx24 the value was -0.95; for CGUGGGCUCUGUUGACAUUTT against Olfr492, 0.869.
For GCCUUCUGAGAUAGUAGAUTT against Zcchc17 the value was 0.756.
